# Reference: PubChem BioAssay (EPA / NIEHS)
# The source made the active and inactive calls. How the source made its calls: active means hit-call score of the fitted dose curve at least 0.9, where 1 is the maximum; inactive means score below 0.9.
# Read-out: Transforming growth factor beta 1 (TGFb1), TGFB1 (gene 7040)
# Assay: BSK_BE3C_TGFb1: BioMAP Diversity Plus: BE3C Assay for Transforming growth factor beta 1 (TGFb1) Biomarker Activity (AID 2283036;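 on outcome: TGF-b1 protein level measured by ELISA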)
# Settings: primary human bronchial epithelial cells; actives raise or lower the signal
# Summary of the method: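 Bronchial epithelial primary cells are treated with test chemical, then TGF-b1 is quantified by ELISA after 24 hours. Values derive from bidirectional fitting against DMSO, with cytotoxicity checked by SRB staining in parallel cultures.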
Structure (SMILES),outcome,AC50
O=C1O[C@H]([C@H](O)CO)C(O)=C1O,inactive,
O=C(O)CC(O)(CC(=O)O)C(=O)O,inactive,
CCCCCCCCCCCCCCOS(=O)(=O)O,,30.5 µM (active)
CN(C)CCCN(C)CCCN(C)C,inactive,
Cn1cnc2c1c(=O)[nH]c(=O)n2C,inactive,
N[C@@H](Cc1c[nH]c2ccccc12)C(=O)O,inactive,
CO[C@@H]1COCC[C@@H]1N[C@@H]1CC[C@@](C(=O)N2CCc3ncc(C(F)(F)F)cc3C2)(C(C)C)C1,inactive,
CC(C)c1cccc(C(C)C)c1,inactive,
CC(=O)O,inactive,
NC(=Nc1ccccc1)Nc1ccccc1,inactive,
CC(=O)S[C@H](C(=O)N[C@H]1Cc2ccccc2[C@H]2CCC[C@@H](C(=O)O)N2C1=O)C(C)C,inactive,
OCC(CO)n1cnc(-c2ccc(F)cc2)c1-c1ccnc(Oc2ccccc2)n1,inactive,
CCCCc1nc2cccnc2n1Cc1ccc(-c2ccccc2-c2nnn[nH]2)cc1,inactive,
O=C1NC(=O)C(c2ccccc2)(c2ccccc2)N1,inactive,
Nc1nc(=S)c2[nH]cnc2[nH]1,inactive,
CCCC[C@H]1CN(CC2CCOCC2)C(=O)OC12CCN(C1(C)CCN(C(=O)c3c(C)ncnc3C)CC1)CC2,inactive,
O=C(O)c1cccnc1,inactive,
O=C(Oc1ccccc1)c1cccc(C(=O)Oc2ccccc2)c1,inactive,
O=C1c2c(O)cccc2Cc2cccc(O)c21,inactive,
COc1ccc(C(=O)Nc2nc3ccccc3c(NCc3ccccc3)c2C#N)cc1,inactive,
O=[Si]=O,inactive,
COC(=O)CCC(=O)OC,inactive,
